Assay outcomes deposited in PubChem by National Center for Advancing Translational Sciences (NCATS).
Giardia FBPA inh: qHTS Assay for Inhibitors of Fructose-1,6-bisphosphate Aldolase from Giardia Lamblia; Potency, µM (highest dose often 59.6 µM), for inactives: at the top dose activity, negative = inhibition, actives largely listed as inhibitors; purified Giardia FBPA; A8B2U2; AID 2451, 2010; hit rate 0.71% among 290,000; further: nearly all actives have a fitted effect of over 55% in size
Target sequence (A8B2U2 whole entry, looked up): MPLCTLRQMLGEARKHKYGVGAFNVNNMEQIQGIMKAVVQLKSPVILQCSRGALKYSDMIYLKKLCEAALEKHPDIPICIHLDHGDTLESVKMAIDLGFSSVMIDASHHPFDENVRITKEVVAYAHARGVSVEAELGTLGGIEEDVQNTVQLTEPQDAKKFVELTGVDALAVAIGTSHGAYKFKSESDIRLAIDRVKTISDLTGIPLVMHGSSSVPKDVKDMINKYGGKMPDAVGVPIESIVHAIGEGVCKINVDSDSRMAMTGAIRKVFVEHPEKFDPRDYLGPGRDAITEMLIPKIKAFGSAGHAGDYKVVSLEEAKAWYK
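Giardia FBPA (40 nM reagent) was preincubated 10 min at RT with compound (up to 57.5 uM final), then substrate plus GAPDH/TPI/NAD/arsenate coupling system with diaphorase/resazurin was added; resorufin fluorescence (525/598 nm) was read after 20 min.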
Cruzain inh noDet: qHTS Assay for Promiscuous and Specific Inhibitors of Cruzain (without detergent); hit rate 2.3% among 200,000; AID 1476, 2009; purified cruzain, Z-FR-AMC fluorescence, no detergent; Potency, µM, for inactives: max response, negative = inhibition, most hits filed as inhibitors; Cruzipain (Trypanosoma cruzi), P25779;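 further: plate controls were enzyme without inhibitor for no effect and buffer without enzyme for full effect; nearly all actives have a fitted effect of over 40% in size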
Target sequence (P25779 123-467 limits assumed): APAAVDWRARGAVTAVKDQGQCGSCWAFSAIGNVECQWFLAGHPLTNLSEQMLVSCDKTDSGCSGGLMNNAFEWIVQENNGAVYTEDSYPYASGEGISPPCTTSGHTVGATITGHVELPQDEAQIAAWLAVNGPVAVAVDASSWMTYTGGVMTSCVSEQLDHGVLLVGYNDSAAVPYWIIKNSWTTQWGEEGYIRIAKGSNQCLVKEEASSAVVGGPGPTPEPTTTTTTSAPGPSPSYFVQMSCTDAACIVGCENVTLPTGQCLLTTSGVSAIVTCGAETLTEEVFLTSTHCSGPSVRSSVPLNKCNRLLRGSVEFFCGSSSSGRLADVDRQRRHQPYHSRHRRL
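Detergent-free condition (0.00005% Triton X-100) in acetate buffer pH 5.5 with DTT. 1.5 nM enzyme and compound were pre-mixed 15 min, then 2 uM Z-FR-AMC substrate added; reaction progress from fluorescence change between first and third reads (60 s).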
Cruzain inh Det: qHTS Assay for Promiscuous and Specific Inhibitors of Cruzain (with detergent); Cruzipain (Trypanosoma cruzi), P25779; purified cruzain, Z-FR-AMC fluorescence, 0.01% Triton; Potency, µM, for inactives: max response, negative = inhibition, most hits filed as inhibitors; hit rate 0.43% among 200,000; AID 1478, 2009;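 further: plate controls were neutral wells for no effect and buffer without enzyme for full effect; nearly all actives have a fitted effect of over 40% in size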
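Compounds were screened in titration against cruzain (1.5 nM) with 0.01% Triton X-100 to counter colloidal aggregation. Activity was the AMC fluorescence increase over 60 s after adding 2 uM Z-FR-AMC at pH 5.5.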
Numbers without * were called inactive; ? = inconclusive; . = no result shown; [ ] = dose if it differs, or a comment. This excerpt belongs to a sample that is enriched for hits. The call rests on the fitted dose curve; in most records, active means well fitted curve in the direction sought with a large enough effect; inconclusive means small, poorly fitted or top-dose-only effect, or another doubt; inactive means no such curve, though single readings can be large; an effect the other way counts as inactive or inconclusive. Unless noted, on the % scale 0 is the no-effect control and ±100 the full control effect; potency means the concentration at half of the fitted maximal effect.

SMILES	Giardia FBPA inh	Cruzain inh noDet	Cruzain inh Det
Cc1cc(NC(=O)c2ccc3c(c2)N(Cc2cccc(Cl)c2)C(=O)c2ccccc2S3(=O)=O)ccc1Br	.	3.2µM*	-1%
Cc1cc(C)c(NC(=O)C(C)OC(=O)c2cc(Br)c(Br)s2)c(C)c1 (stereo not given)	12%	25µM*	-1%
Cc1ccc(C(=O)Nc2cccc3ccccc23)cc1	0%	.	.
CCn1cc(/C=C2\SC(=O)N(CC(=O)Nc3ccc4c(c3)OCO4)C2=O)c2ccccc21	1%	3.2µM*	0%
COc1cccc(NC(=O)Cn2c(=O)n(Cc3ccc(C(=O)NCc4ccc5c(c4)OCO5)cc3)c(=O)c3ccccc32)c1	.	13µM*	-2%
Cc1ccc(-n2nc(C(=O)N(C)Cc3ccccc3)c3c4ccccc4n(C)c3c2=O)cc1	.	13%	-3%
CCOC(=O)c1c(C)n(CC)c2c1cc(O)c1ccccc12	-3%	.	.
CCN(CC)c1ccc(-c2nc(-c3ccco3)no2)cc1[N+](=O)[O-]	.	16µM*	-4%
CCN1C(C)=C(C(=O)OC(C)C)C(c2ccccc2Cl)C(C(=O)O)=C1C(=O)O (stereo not given)	0%	.	.
COC(=O)c1cc(Br)ccc1-c1ccc(/C=N/n2nnnc2N)o1	-9%	13µM*	-9%
N#Cc1c(-c2ccccc2)cc(-c2ccccc2)nc1SCc1nnc(-c2ccccc2)o1	0%	5µM*	-1%
O=C(CNc1cc(S(=O)(=O)N2CCCC2)ccc1OCC(F)(F)F)Nc1cc(Cl)cc(Cl)c1	1%	.	.
Cc1nc2cc(-c3cccc(F)c3)nn2c(C)c1CCC(=O)Nc1ccccc1C(N)=O	.	-7%	1%
O=C(CNc1ccc2c(c1)OCO2)N/N=C\c1cn(Cc2ccc(F)cc2)c2ccccc12	-29%	?	0%
N[C@@H](CSCc1ccc(I)cc1)C(=O)O	.	5%	0%
CCC1CO/C(=C(\C(Cl)=C(Cl)Cl)[N+](=O)[O-])N1 (stereo not given)	-1%	.	.
O=[N+]([O-])c1cccc(/C=N/N2CCN(Cc3ccc(Cl)cc3)CC2)c1	1%	.	.
Cn1c(=O)c(C(=O)COC(=O)c2cc(-c3ccccc3)nc3ccccc23)c(N)n(Cc2ccccc2)c1=O	-21%	10µM*	0%
COc1ccc(N=C2C(=Nc3ccc(OC)cc3)N(c3ccc(OC)cc3)C(=S)N2C(=O)c2ccc(OC)cc2)cc1	3%	5µM*	-5%
O=c1c2c3c(sc2n(CCN2CCCC2)c(=O)n1Cc1ccco1)CCCCC3	-6%	?	5%
CCCNC(=O)OC[C@@H]1O[C@H](CCO/N=C\[C@@H](OC)[C@H](C)/C=C\CC(=O)OC)C=C[C@@H]1Oc1ccc(OC)cc1	1%[12.9 µM]	.	.
COc1ccc(/C=N/Nc2ncnc(Cl)c2N)cc1OC	-29%	3%	-11%
Clc1ccc(-c2nnc(SCc3ccon3)o2)c(Cl)c1	9%	-2%	-3%
Cc1oc2ccc(O)c(CN3CCN(C)CC3)c2c1C(=O)Nc1ccc(C(C)C)cc1	.	-1%	-1%
CCOC(=O)CNc1nc(Cl)nc(N2CCCCC2)n1	4%	.	.
SMILES	Giardia FBPA inh	Cruzain inh noDet	Cruzain inh Det
CCc1ccc(CNC(=O)C2Cc3cc(S(=O)(=O)N4CCCCCC4)ccc3N2C(C)=O)cc1 (stereo not given)	.	-6%	2%
NC1=N[C@H](c2ccc(Cl)cc2)N(c2ccc(S(=O)(=O)Nc3ncccn3)cc2)C(N)=N1	.	3%	-4%
COc1ccc(/C=C2/SC(=O)N(CC(O)Cn3c4ccccc4c4ccccc43)C2=O)cc1 (stereo not given)	-9%	10µM*	-5%
CCCN(CCC)CCNC(=O)c1cc2c(=O)n(C)c3ccccc3c2n1C	-8%	?	16µM*
COc1cccc([C@@]2(O)CCCCC2CN(C)C)c1 (stereo not given in full)	-5%	.	.
O=C(c1ccc2c3c(cccc13)CC2)C1CCCN(Cc2cccnc2)C1 (stereo not given)	-1%	.	.
O=C(O)c1cc(-c2ccccc2)n(-c2ccc(F)cc2)n1	-8%	.	.
O=C(Nc1cccc(Cl)c1)Nc1cccc(Cl)c1	-7%	2%	-11%
Cc1cc(N/N=C/c2ccccc2O)c2ccccc2n1	-1%	.	.
Cc1ccc(C(c2nnnn2C2CCCC2)N2CCc3ccccc32)cc1 (stereo not given)	-12%	32µM*	-6%
CS(=O)(=O)N1CCN(c2ccccc2NC(=O)c2ccc(-c3ccc(Cl)cc3Cl)o2)CC1	13%	3.2µM*	-2%
O=c1[nH]c(/C(Cl)=C/c2cccc(F)c2)nc2cc(C(F)(F)F)ccc12	6%	.	.
Cc1ccc(C)c(S(=O)(=O)ON2C(=O)c3ccccc3C2=O)c1	-1%	10µM*	13µM*
C=C1CC2C(=O)N(Cc3cc(OC)ccc3OC)C(C(=O)OCC)C1N2C (stereo not given)	6%	.	.
Cc1ccccc1NCC(=O)N/N=C/c1c(C)c(C(=O)c2ccc(Cl)cc2)n2ccccc12	3%	7.9µM*	-9%
CC(=O)c1cccc(NC(=O)c2noc3c2CCCC3)c1	.	-4%	-5%
Cc1ccc(CCNS(=O)(=O)c2ccc3c(c2)C(C(C)C)C(=O)N3)cc1 (stereo not given)	.	7%	-2%
N#C/C(=N\Nc1ccc(Cl)cc1)C(N)=S	-25%	.	.
COc1cccc(NC(=O)Cn2c(=O)n(CC(=O)NCc3ccc(C)cc3)c(=O)c3sccc32)c1	.	-6%	-2%
CCOC(=O)c1c(NC(=O)Nc2cccc(Cl)c2)sc(C)c1C	1%	25µM*	0%
Brc1csc(CN2CCc3nc(Nc4ccccc4)ncc3C2)c1	.	?	-9%
CN1C(=O)C2(SCC(=O)N2c2ccc(F)cc2)c2ccccc21 (stereo not given)	.	6%	-3%
COc1ccc(OC)c(CNS(=O)(=O)c2c(C(=O)N3CCCCCC3)c(C)n(C)c2C)c1	.	9%	-2%
Cc1cccc(C(=O)NC(=S)NNC(=O)Cc2ccccc2)c1	?	-6%	5%
Cc1ccc(Cl)cc1NC(=O)Cn1c(=O)n(Cc2ccc(C(=O)NCc3ccc4c(c3)OCO4)cc2)c(=O)c2ccccc21	.	-22%	-2%
SMILES	Giardia FBPA inh	Cruzain inh noDet	Cruzain inh Det
Cc1ccc(S(=O)(=O)Nc2nc3ccccc3nc2NCc2ccco2)cc1	-16%	?	-9%
CCC(C(=O)NCCc1ccc(Cl)cc1)n1ccc2cc(S(=O)(=O)N3CCCCC3)ccc21 (stereo not given)	.	0%	-4%
C=CCNC(=O)NC(=O)COC(=O)CNS(=O)(=O)c1ccc(F)c(F)c1F	-1%	.	.
COc1cc(-c2c(C#N)c(N)nc(SCc3ccncc3)c2C#N)cc(OC)c1OC	0%	0%	-1%
Cc1ccsc1/C=C1\Oc2cc(OCC(=O)c3ccccc3)ccc2C1=O	5%	13µM*	-5%
CCOC(=O)c1ccc(NC(=O)C2=C(C)Nc3nc(SCc4ccc(Cl)cc4)nn3C2c2ccc(OC)cc2)cc1 (stereo not given)	.	-6%	-2%
C/C(CCN1CCCc2nc(C)c(C)cc21)=N\O[C@@H](C)c1cc(-c2c(C)cc(C)cc2C)no1	1%[12.9 µM]	.	.
Cc1cccc(NC(=O)CSc2nnc([C@@H](N)Cc3c[nH]c4ccccc34)o2)c1C	-9%	13µM*	13µM*
COc1cc2c(=O)c(C(=O)c3ccc(C)c(C)c3)cn(Cc3ccccc3F)c2cc1OC	.	?	-3%
